From PubChem BioAssay AID1159580 (chemical genetic matrix, 2015)
Where “and” joins values, the source holds several entries; their conditions need not be identical. Equal values may be shown once. The whole screen tested about 5,500 compounds, of which about 2,000 (36%) were called active. Inconclusive results (about 18%) are left out. Cut-off read from the data, not from the text of the source: active = normalized growth mostly below about 0.91 (no sharp cut-off); inconclusive = no clear call, values can overlap the other calls; inactive = mostly above about 0.92. Some of the results follow.

Test: chemical genetic growth profiling, strain panel (AID 1159580);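 note: tested at 20 µM; growth read once vehicle control cultures reached saturation at 30 °C; 1 = growth at the plate median or of vehicle wells; lower values mean less growth of the strain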
Conditions: S. cerevisiae deletion strains, growth OD

Measured: normalized growth

OC[C@H]1O[C@@H](O[C@@H]2[C@@H](CO)O[C@](O)(CO)[C@H]2O)[C@H](O)[C@@H](O)[C@H]1O
inactive: locus YAL021C, strain ccr4, active compounds read low 1.02 | locus YAL026C, strain drs2, active compounds read low 1.01 | locus YAL030W, strain snc1, active compounds read low 1 | locus YBL061C, strain skt5, active compounds read low 1.02 | locus YBR009C, strain hhf1, active compounds read low 1.01 | locus YBR021W, strain FUR4, active compounds read low 0.983 | locus YBR023C, strain chs3, active compounds read low 0.995 | locus YBR171W, strain sec66, active compounds read low 1.02 | locus YBR229C, strain ROT2, active compounds read low 0.986 | locus YBR231C, strain swc5, active compounds read low 1.01 | locus YBR279W, strain paf1, active compounds read low 1.02 | locus YCL011C, strain gbp2, active compounds read low 1.01 | locus YCL016C, strain dcc1, active compounds read low 0.985 | locus YCL029C, strain bik1, active compounds read low 0.988 | locus YCL069W, strain vba3, active compounds read low 1.01 | locus YCR088W, strain abp1, active compounds read low 1 | locus YDL005C, strain med2, active compounds read low 1.03 | locus YDL035C, strain GPR1, active compounds read low 1.01 | locus YDL040C, strain nat1, active compounds read low 1.01 | locus YDL074C, strain BRE1, active compounds read low 1 | locus YDL101C, strain DUN1, active compounds read low 0.988 | locus YDL185W, strain tfp1, active compounds read low 0.992 | locus YDL192W, strain arf1, active compounds read low 0.993 | locus YDR001C, strain nth1, active compounds read low 1.01 | locus YDR069C, strain doa4, active compounds read low 1.02 | locus YDR101C, strain arx1, active compounds read low 1.01 | locus YDR137W, strain rgp1, active compounds read low 1.01 | locus YDR150W, strain NUM1, active compounds read low 0.995 | locus YDR159W, strain sac3, active compounds read low 1.01 | locus YDR162C, strain NBP2, active compounds read low 1.01 | locus YDR195W, strain ref2 1.03 | locus YDR297W, strain sur2, active compounds read low 1.01 | locus YDR318W, strain mcm21, active compounds read low 0.981 | locus YDR334W, strain swr1, active compounds read low 1.01 | locus YDR335W, strain msn5, active compounds read low 1.02 | locus YDR388W, active compounds read low 0.987 | locus YDR392W, strain spt3, active compounds read low 0.949 | locus YDR502C, strain sam2, active compounds read low 0.986 | locus YEL003W, strain gim4, active compounds read low 1.01 | locus YEL037C, strain rad23, active compounds read low 1 | locus YEL061C, strain CIN8 (second series), active compounds read low 1.02 | locus YEL061C, strain CIN8, active compounds read low 0.995 | locus YER015W, strain faa2, active compounds read low 1 | locus YER016W, strain bim1, active compounds read low 1.02 | locus YER110C, active compounds read low 0.979 | locus YER111C, strain swi4, active compounds read low 1 | locus YER155C, strain BEM2 (second series), active compounds read low 1.03 | locus YER155C, strain BEM2, active compounds read low 0.987 | locus YER167W, strain BCK2, active compounds read low 0.995 | locus YFR010W, strain ubp6, active compounds read low 1.02 | locus YGL078C, strain dbp3, active compounds read low 0.963 | locus YGL086W, strain mad1, active compounds read low 1 | locus YGL167C, strain pmr1, active compounds read low 1.02 | locus YGL173C, strain kem1, active compounds read low 1.01 | locus YGL227W, strain vid30, active compounds read low 1.01 | locus YGL240W, strain doc1, active compounds read low 1.03 | locus YGL248W, strain PDE1, active compounds read low 0.983 | locus YGL253W, strain hxk2, active compounds read low 0.99 | locus YGR135W, strain pre9, active compounds read low 0.941 | locus YGR252W, strain gcn5, active compounds read low 0.944 | locus YHR013C, strain ard1, active compounds read low 1.03 | locus YHR027C, strain rpn1, active compounds read low 1.01 | locus YHR030C, strain SLT2, active compounds read low 0.993 and 0.984 | locus YHR079C, strain IRE1 (second series), active compounds read low 0.983 | locus YHR079C, strain IRE1, active compounds read low 0.989 | locus YHR094C, strain hxt1, active compounds read low 0.979 | locus YHR129C, strain ARP1, active compounds read low 0.992 | locus YHR142W, strain chs7, active compounds read low 1 | locus YHR200W, strain rpn10, active compounds read low 0.978 | locus YIL066C, strain RNR3, active compounds read low 0.994 | locus YIL073C, strain SPO22, active compounds read low 0.973 | locus YIL125W, strain kgd1, active compounds read low 0.978 | locus YIR030C, strain dcg1, active compounds read low 0.987 | locus YJL092W, strain hpr5, active compounds read low 1.01 | locus YJL095W, strain BCK1 (second series), active compounds read low 1.01 | locus YJL095W, strain BCK1, active compounds read low 0.977 and 0.994 | locus YJL115W, strain asf1, active compounds read low 1.01 | locus YJL129C, strain trk1, active compounds read low 1.01 | locus YJL134W, strain LCB3, active compounds read low 0.995 | locus YJL154C, strain vps35, active compounds read low 1.02 | locus YJL164C, strain tpk1, active compounds read low 0.984 | locus YJL166W, strain qcr8, active compounds read low 1.01 | locus YJL168C, strain set2, active compounds read low 0.976 | locus YJL187C, strain SWE1 (second series), active compounds read low 0.993 | locus YJR043C, strain POL32, active compounds read low 1.02 | locus YJR066W, strain TOR1, active compounds read low 0.942
